# FMDV antiviral = shows antiviral activity against foot and mouth disease virus; FMDV antiviral cell assay, firefly luciferase signal; Potency, µM (doses to about 57.5 µM), for inactives: at the top dose activity change, negative = inhibition, usual class: inhibitors; 0.23% of 120,000 active; AID 1745856; further: nearly all actives have a fitted effect of over 60% in size
# FMDV RLuc = antivirals against foot and mouth disease virus replicon. FMDV replicon cells, Renilla luciferase signal. Potency, µM (doses to about 57.5 µM), for the others: top-dose activity change, negative = inhibition, hits mostly inhibitors. 0.32% of 120,000 active. AID 1745857; further: nearly all actives have a fitted effect of over 55% in size
# Active calls of the source: *; ? = inconclusive; ! = a repeat was not active; [ ] = dose if it differs, or a comment. A selection: hits, their analogues and other compounds. The true share with any hit is near 0.51%. The call rests on the fitted dose curve. On the % scale 0 is the no-effect control and ±100 the full control effect; potency means the concentration at half of the fitted maximal effect.
SMILES,FMDV antiviral,FMDV RLuc
N#Cc1c(SCC(=O)NCCc2ccccc2)nc(N2CCOCC2)c2c1CCCC2,42%,56%
COc1cc(C=C2CCC/C(=C\c3ccc(O)c(OC)c3)C2=O)ccc1O,22µM*,?
Cc1nc2cc(-c3ccccc3)nn2c(C)c1CCC(=O)NCCc1ccccc1,?,6%
Cc1cc(C)cc(Nc2cc(C(=O)NCCCN(C)C3CCCCC3)c3ccccc3n2)c1,-15%,-5%
C(=N\N=C1c2ccccc2-c2ccccc21)/c1ccccc1,29%,11%
CCCCn1nc(C(=O)Nc2nc3ccc(OCC)cc3s2)c2ccccc2c1=O,9%,1%
CC(NC(=O)c1ccccc1SCc1cccs1)c1cccs1 (stereo unspecified),4%,161%
C/C(=N/O)c1cc(C(C)(C)C)cc2c1CCC2(C)C,15%,-8%
C=C(C)Cn1c(SCC(N)=O)nc2c1c(=O)n(C)c(=O)n2C,-1%,14%
Cc1cc(C)cc(NC(=O)C2CCN(c3nnc(-n4c(C)ccc4C)s3)CC2)c1,22%,-3%
CN(Cc1ccccc1)Cc1nc2c(c(=O)n(C)c(=O)n2C)n1CCc1ccccc1,-14%,5%
Cc1ccc2oc(C(=O)N3CCC(c4nc5ccccc5s4)CC3)c(C)c2c1,-6%,-16%
Cc1ccccc1OCC(=O)N1CCC(c2nc3ccccc3s2)CC1,-6%,-10%
COc1ccccc1NC(=O)CSCc1ccc(Br)cc1,18%,13%
COc1ccccc1NC(=O)c1ccc(-c2nc(COc3ccc(C)cc3)c(C)o2)cc1,?,25µM*
CC(=O)OC1CCC2(/C=N/O)[C@H]3CCC4(C)C(C5=CC(=O)OC5)CCC4(O)[C@@H]3CCC2(O)C1 (stereo partly specified),0.79µM*,1µM*
CC(C)Sc1nc2c(c(=O)n(C)c(=O)n2C)n1Cc1ccccc1Cl,3%,-8%
COc1ccc(-c2cnnn2-c2ccc(NC(=O)c3ccc(S(=O)(=O)N(C)C)cc3)cc2)cc1,?,6.3µM*
O=C(O)c1cccc(-c2noc(-c3ccccc3F)n2)c1,2.5µM*,-6%
COc1ccc(CC(=O)Nc2ccc3nc(Nc4ccc(OC)cc4)cc(C)c3c2)cc1,?,0%
Clc1ccc(Cl)c(-c2ccc(CNCC3CCNCC3)o2)c1,32µM*,28µM*
Cc1ccc(-c2nnc(C(C)Sc3nc4ccccc4c(=O)n3CCCO)o2)cc1 (stereo unspecified),142%,10%
O=C(Nc1ccnn1Cc1cccs1)c1ccc(S(=O)(=O)N2CCCC2)cc1,14µM*,?
CCCCN(CC)C(=O)C1CCCN(c2ncnc3onc(C)c23)C1 (stereo unspecified),-28%,?
CC(C)c1ccc(NC(=O)c2ccc3c(c2)CCN3S(=O)(=O)c2ccccc2)cc1,-16%,17%
SMILES,FMDV antiviral,FMDV RLuc
COc1ccc(CCn2cnc3c2c(=O)n(C)c(=O)n3C)cc1,-10%,-19%
CCOc1ccc2ccccc2c1C=O,18%,-4%
CCS(=O)(=O)N1CCc2ccc(NC(=O)Nc3ccc(C)c(C)c3)cc21,?,4.5µM*
OCC1CCCN1Cc1ccccc1 (stereo unspecified),0%,-1%
Cc1cccc(-n2nnnc2Sc2nnnn2-c2ccccc2)c1C,-27%,?
CC(=O)OC1CCC2(C=O)[C@H]3CCC4(C)C(C5=CC(=O)OC5)CCC4(O)[C@@H]3CCC2(O)C1 (stereo partly specified),1.4µM*,2.5µM*
CCn1c(CCc2cccc(NC(=O)c3ccc(C#N)cc3)c2)nc2ccccc21,14µM*,11µM*
Cc1ccc(N2C(=O)CSC23C(=O)N(CC(=O)Nc2ccc(C(C)C)cc2)c2ccccc23)cc1C (stereo unspecified),?,-27%
COc1cc(Cl)c(C)cc1NC(=O)CCn1cnc2onc(-c3ccc(F)cc3)c2c1=O,9%,-1%
Nc1nccnc1C(=O)NCc1ccccc1,22%,10%
Nc1ccc(OCC2CC2)c(F)c1,121%,12%
O=C(c1ccnc(Cl)c1)N1CCC(c2nc3cc(C(F)(F)F)ccc3s2)CC1,11µM*,?
Cc1cc(C(=O)N2CCN(c3cccc(C(F)(F)F)c3)CC2)cs1,-3%,-3%
COc1ccc(CCNc2oc(COc3ccc(Cl)cc3)nc2C#N)cc1OC,28µM*,?
CCC(Oc1ccccc1F)C(=O)N1CCC(c2nc3ccccc3o2)CC1 (stereo unspecified),-2%,-2%
O=C1CCCC2=C1C(c1cccc(Cl)c1Cl)CC(=O)N2c1ccc(F)cc1 (stereo unspecified),42%,38%
Cc1ccccc1-n1c(/C=C/c2ccc(O)cc2)nc2ccccc2c1=O,8%,?
CCCCCCNc1nc2c(c(=O)n(C)c(=O)n2C)n1Cc1cccc(C)c1,0%,-7%
Cc1c2cnn(-c3ccccc3)c(=O)c2c(C)n1CC(=O)N1CCN(c2cccc(Cl)c2)CC1,-8%,-3%
COc1ccc(Cl)cc1NC(=O)CSc1nc2ccccc2nc1C,14%,7%
CCn1c2c(c(=O)n3ncc(C(=O)Nc4cc(Cl)ccc4OC)c13)CN(Cc1ccc(OC)cc1)CC2,-21%,11%
COC1C(O)C(C)OC(OC2CCC3(C)C(CC[C@@H]4[C@@H]3CCC3(C)C(C5=CC(=O)OC5)C(O)CC43O)C2)C1O (stereo partly specified),2.2µM*,5.6µM*
CNC(=O)c1ccc(OCc2coc(-c3cccc(F)c3)n2)cc1,-22%,-39%
Cc1ccc(-c2c3c(=O)n(C)c(=O)n(C)c3c3n2CCOC3c2coc3ccccc3c2=O)cc1 (stereo unspecified),-12%,-16%
COc1ccc(NC(=O)c2c(NCc3cccs3)sc3c2CCCC3)cc1,2%,8.9µM*
SMILES,FMDV antiviral,FMDV RLuc
Cc1ccc(C(=O)NCc2ccc(N3CCCC3)nc2)cc1F,12%,-4%
Clc1cccc(Nc2nc3nonc3nc2N2CCCCC2)c1,?,6.3µM*
Cn1nc(CC(=O)Nc2ccc(O)cc2)c2ccccc2c1=O,?,-24%
Cc1ccc(/C=N/NC(=O)C2CC2)s1,126%,14%
O=Cc1ccc(OCC2CC2)c2ccccc12,?,5.6µM*
CCN(CC)S(=O)(=O)c1ccc(NS(=O)(=O)c2ccc(C(C)C)cc2)cc1,88%,358%
Cc1ccc(Cl)cc1-n1ncc2c(NC3CCCCC3)ncnc21,?,25µM*!
Nc1nn(Cc2c(F)cccc2Cl)cc1Cl,24%,0%
CCN(CC)c1cc(C)nc(Nc2ccc(NS(=O)(=O)c3ccc(OC)c(OC)c3)cc2)n1,?,-61%
CC1(C)CC(=O)C2=C(C1)Nc1[nH]n(-c3ccccc3)c(=O)c1C2c1ccc(O)cc1 (stereo unspecified),2%,10µM*
Cc1ccc(OCCn2cc(C(=O)C3CC3)c3ccccc32)cc1,68%,41%
CCN(CC)S(=O)(=O)c1cc(-c2onc(C)c2C)ccc1OC,-9%,101%
O=C(NC1CCCC1)c1ccc2c(c1)N(Cc1ccccc1)C(=O)c1ccccc1S2,25µM*,?
CCCN(CCC)S(=O)(=O)NCc1ccnc(N2CCN(c3ccc(F)cc3)CC2)c1,-29%,-13%
CCCn1c(N(C)Cc2ccccc2)nc2c1c(=O)n(C)c(=O)n2C,14µM*,?
Fc1ccccc1NC(=S)NCCc1ccc(C(F)(F)F)cc1,12%,45%
